Source: PubChem BioAssay (The Scripps Research Institute Molecular Screening Center)
MITF primary – MITF inhibitors, primary screen, biochemical, AlphaScreen, human; AID 1259374, 2018; AlphaScreen MITF homodimerization, bead proximity signal; inhibition, % at 2.6 µM; hit rate 0.91% among 650,000; Microphthalmia-associated transcription factor (Homo sapiens), O75030; in the data active = inhibition above about 50%
FBW7 act – FBW7 E3 ligase activators, primary screen, biochemical, AlphaScreen, human; F-box/WD repeat-containing protein 7 (Homo sapiens), Q969H0; AlphaScreen FBW7–phospho-cyclin E peptide binding, activator screen; normalized activity (activation), % at 26.1 µM; hit rate 0.13% among 650,000; AID 1259310, 2017; in the data active = normalized activity above about 1.9%;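 note: purified mutant Fbw7 with reduced substrate affinity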
Target sequence (Q969H0 whole entry, looked up): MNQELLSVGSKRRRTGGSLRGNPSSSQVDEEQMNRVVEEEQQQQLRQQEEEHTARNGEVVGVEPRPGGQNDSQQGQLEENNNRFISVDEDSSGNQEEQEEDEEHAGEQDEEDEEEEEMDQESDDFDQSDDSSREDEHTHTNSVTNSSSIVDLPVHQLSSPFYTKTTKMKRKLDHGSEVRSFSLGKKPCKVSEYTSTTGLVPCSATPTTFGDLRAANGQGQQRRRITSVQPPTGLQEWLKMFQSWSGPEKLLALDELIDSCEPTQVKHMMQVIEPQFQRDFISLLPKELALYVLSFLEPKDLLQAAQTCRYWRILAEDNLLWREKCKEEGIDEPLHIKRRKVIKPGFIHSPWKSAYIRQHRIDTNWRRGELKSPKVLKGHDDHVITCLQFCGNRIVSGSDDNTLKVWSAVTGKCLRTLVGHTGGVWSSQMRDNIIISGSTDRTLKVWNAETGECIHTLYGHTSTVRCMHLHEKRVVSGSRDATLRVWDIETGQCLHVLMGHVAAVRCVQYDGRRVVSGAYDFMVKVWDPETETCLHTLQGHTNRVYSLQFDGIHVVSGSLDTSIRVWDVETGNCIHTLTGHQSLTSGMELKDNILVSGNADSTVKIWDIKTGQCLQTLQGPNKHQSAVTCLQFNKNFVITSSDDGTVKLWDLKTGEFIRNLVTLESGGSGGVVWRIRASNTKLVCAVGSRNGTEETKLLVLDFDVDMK
GPR151 ag – activators of human GPR151, primary screen, cell-based, PathHunter beta-arrestin, luminescence; G-protein coupled receptor 151 (Homo sapiens), Q8TDV0; PathHunter beta-arrestin GPR151 cells; activation, % at 11.2 µM; hit rate 1% among 650,000; AID 1508602, 2020; in the data active = activation above about 4.9%
TEAD-YAP block – TEAD-YAP interaction inhibition, primary screen, TEAD-YAP interaction inhibitor project, luminescence, HEK-TIYL cells; TEAD-Gal4/YAP UAS-luciferase luminescence; inhibition, % at 9.12 µM; hit rate 1.4% among 640,000; AID 1259422, 2018; in the data active = inhibition above about 32%
MITF inh conf – MITF inhibitors, retest of hits, confirmation, biochemical, AlphaScreen, triplicate | hit rate 16% among 4,700 | shares compounds with MITF primary | inhibition, % at 2.6 µM | AlphaScreen MITF homodimerization, biotin/His-MITF beads | AID 1259372, 2018;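 active = inhibition above a cutoff derived from the DMSO control wells, cut at about 28% in these data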;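 note: inhibitors lower the bead chemiluminescence by keeping MITF from dimerizing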
AlphaScreen intf2 – AlphaScreen optical interference compounds, counter-screen for MITF inhibitor project, biochemical, triplicate. shares compounds with MITF primary. LysRS AlphaScreen counterscreen, signal interference. inhibition, % at 2.6 µM. hit rate 7.6% among 4,700;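 active = inhibition above a cutoff derived from the DMSO control wells, cut at about 30% in these data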
A number is an active result; - = inactive; . = not tested or not shown. Sampled rows, rich in hits. Any-hit rate of the full collection: about 3.4%.

SMILES	MITF primary	FBW7 act	GPR151 ag	TEAD-YAP block	MITF inh conf	AlphaScreen intf2
CCOC(=O)/C(C#N)=C(\O)c1ccc(NC(=O)c2cccc([N+](=O)[O-])c2)cc1	-	-	-	-	.	.
c1ccc(Nc2nc(Nc3nccc4ccccc34)nc3c2ncn3-c2ccsc2)cc1	-	-	-	-	.	.
CC1=C(C(=O)OCC2CCCO2)C(c2ccc([N+](=O)[O-])cc2)NC(=O)N1 (stereo not given)	-	-	-	-	.	.
CCOc1ccc(S(=O)(=O)NC2CCCCC2)cc1-c1nc2c(C(C)(C)C)nn(C)c2c(=O)[nH]1	77	-	-	-	-	-
COCCCNCCCOc1ccc(C)cc1[N+](=O)[O-]	64	-	-	-	-	-
CC1(C)CC(=O)C2=C(C1)N(c1c(F)cccc1F)C(N)=C(C#N)C2c1ccccc1 (stereo not given)	-	-	-	-	.	.
CCOC(=O)C1CCCCN1Cc1ccc(OC)c(C)c1OC (stereo not given)	-	-	-	-	.	.
Cc1ccc(S(=O)(=O)N2CCC(C(=O)NNC(=O)c3nn(C)cc3Br)CC2)cc1	-	-	-	-	.	.
O=[N+]([O-])c1ccccc1OCCOCCn1cncn1	-	-	-	-	.	.
Cc1ccc(C2=N/C(=C/c3ccc(Cl)c(Cl)c3)C(=O)O2)cc1[N+](=O)[O-]	-	-	-	-	.	.
c1ccc(OCCNc2nc(Nc3ncccn3)nc3c2ncn3-c2ccccc2)cc1	-	-	-	-	.	.
CCC1CCCCN1C(=O)Cn1nc(C)n2c(cc3ccsc32)c1=O (stereo not given)	60.6	-	-	-	-	-
CCOc1ccc(/C=C/C(=O)Nc2ncc(Cc3ccc(C)cc3)s2)cc1	-	-	-	-	.	.
CCOc1ccc(CN2CCN(C(=O)c3ccccc3OC)CC2)cc1	57.0	-	-	-	-	-
CCCS(=O)(=O)N1CCN(Cc2ccccc2OCC)CC1	73.9	-	-	-	-	-
Cc1ccc(C(=O)N2CCN3C(=O)[C@@H]([C@H](C)O)NC(=O)[C@H]3C2)cc1	-	-	-	-	.	.
O=C(NCCc1nnc2n1CCN(Cc1ccccc1O)CC2)c1cccnc1	-	-	-	-	.	.
CC(C)NC(=O)[C@@H]1C[C@@H](NC2CCN(Cc3ccccc3)CC2)CN1C(C)C	-	-	-	-	.	.
COc1cccc(CN2CCN(Cc3cccc(Cl)c3)CC2)c1OC	73	-	-	-	-	-
Cc1cccc(C(C)(C)C)c1OCCN1CCOCC1	80.2	-	-	-	-	-
O=[N+]([O-])c1ccc(CN2CCN(C/C=C/c3ccccc3)CC2)o1	65	-	-	-	-	-
COc1ccc(OC)c(CN2CCCC(C(=O)N3CCCCCC3)C2)c1 (stereo not given)	93.2	-	-	-	-	-
COC(=O)C(N)CSC1CCCCO1 (stereo not given)	56	-	-	-	-	-
CCOCCOC(=O)C1=C(C)NC2=C(C(=O)CC(c3cccs3)C2)C1c1cccs1 (stereo not given)	-	-	-	-	.	.
O=C1c2ccc(-c3nc4ccccc4c(=O)o3)cc2C(=O)N1c1ncc([N+](=O)[O-])s1	55.6	-	-	-	-	-
SMILES	MITF primary	FBW7 act	GPR151 ag	TEAD-YAP block	MITF inh conf	AlphaScreen intf2
CCN1CCN(CC(=O)c2ccc(OC(F)F)cc2)CC1	77.8	-	-	-	-	-
COc1cccc(CN2CCN(C3CCCCCC3)CC2)c1	57.9	-	-	-	-	-
Fc1ccccc1OCCCn1cnc2ccccc21	-	-	-	-	.	.
Cc1ccccc1N1CCN(C2=NC(=O)/C(=C\c3ccccc3OC(C)C)S2)CC1	-	-	-	-	.	.
COc1ccc(Cn2c(-c3nonc3N)nc3ccccc32)cc1	-	-	-	-	.	.
COc1cccc(CN2CCN(Cc3cccc(C)c3)CC2)c1OC	76	-	-	-	-	-
CCOc1ccc(C(=O)Nc2sc(C)c(C)c2C#N)cc1	-	-	-	-	.	.
Cc1ccc(NC(=O)CCCCCN2C(=O)c3ccccc3C2=O)cc1	-	-	-	-	.	.
C=CCc1cc(Cl)ccc1OCCCCn1ccnc1	68	-	-	-	-	-
C=CCc1ccccc1OCCCCN1CCN(C)CC1	57	-	-	-	-	-
COc1ccc(C(=O)N2CC(C)OC(C)C2)c(OC)c1 (stereo not given)	-	-	-	-	.	.
CC12C(=O)N(c3ccc(C(=O)O)cc3)C(=O)C1C1c3ccccc3C2c2ccccc21 (stereo not given)	-	-	-	-	.	.
Clc1ccccc1CN1CCN(C2CCCCC2)CC1	65	-	-	-	-	-
COc1ccc(C(=O)CSc2nc3sc4c(c3c(=O)n2-c2ccccc2)CCC4)cc1OC	-	-	-	-	.	.
CS(=O)(=O)N(CC(=O)Nc1c(F)cccc1F)c1ccc(Oc2ccccc2)cc1	60	-	-	-	-	-
CCN1CCN(CC(=O)N/N=C/c2ccccc2)CC1	70	-	-	-	-	-
COc1cc(CN2CCN(CCO)CC2)cc([N+](=O)[O-])c1O	75	-	-	-	-	-
COc1ccccc1N(CC(=O)NC(C(C)C)C(C)C)S(C)(=O)=O	-	-	-	-	.	.
OCCC1CN(Cc2ccn[nH]2)CCN1Cc1ccccc1F (stereo not given)	-	-	-	-	.	.
COc1ccc(C(=O)C2CCN(C(=S)NCC3CCCO3)CC2)cc1 (stereo not given)	85.5	-	-	-	-	-
CC(C)Cn1c(=O)c(C(=O)Nc2cccc(F)c2)c(O)c2ccccc21	-	-	-	-	.	.
Fc1ccc(CN2CCN(Cc3cccc(Oc4ccccc4)c3)CC2)cc1	68.2	-	-	-	-	-
O=S(=O)(Cc1ccccc1)N1CCN(Cc2ccc(Br)cc2)CC1	58.8	-	-	-	-	-
COc1cc(CN2CCN(Cc3ccc(Cl)cc3)CC2)cc(OC)c1OC	78	-	-	-	-	-
Cc1ccc(/C=N/Nc2ncnc3nc[nH]c23)cc1	-	-	-	-	.	.
CCCCC(=O)Nc1cc(OC)c(NC(=S)NC)cc1OC	75.5	-	-	-	-	-
COc1cccc(OC)c1C(=O)N1CCN(Cc2ccco2)CC1	60.7	-	-	-	-	-
Cc1ccc(OCCCN2CCCCC2)c([N+](=O)[O-])c1	87	-	-	-	-	-
COc1ccc(CN2CCN(CC3CC=CCC3)CC2)cc1 (stereo not given)	60.6	-	-	-	-	-
CC1=C(C(=O)Nc2ccc(C)cc2C)C(c2cccc(Cl)c2)NC(=S)N1 (stereo not given)	72.5	-	-	-	-	-
